The values below come from PubChem BioAssay AID2567 (National Center for Advancing Translational Sciences (NCATS), 2010).

Structures are written as SMILES. Several values for one entry are separate records, joined by “and”; a condition that tells them apart may be missing. Identical values can stand only once. Inconclusive results are not listed. Values without a mark were called inactive. Activity calls are given as the source filed them. Calls come from the whole dose curve; as a rule, active = well fitted antagonist curve with a large enough effect in the main read-out, with a control signal flat; inconclusive = small, poorly fitted or top-dose-only effect; inactive = no such curve, though single readings can be large or run the other way.

Sequence of Neuropeptide S receptor (Homo sapiens) (Q6W5P4 whole entry, looked up): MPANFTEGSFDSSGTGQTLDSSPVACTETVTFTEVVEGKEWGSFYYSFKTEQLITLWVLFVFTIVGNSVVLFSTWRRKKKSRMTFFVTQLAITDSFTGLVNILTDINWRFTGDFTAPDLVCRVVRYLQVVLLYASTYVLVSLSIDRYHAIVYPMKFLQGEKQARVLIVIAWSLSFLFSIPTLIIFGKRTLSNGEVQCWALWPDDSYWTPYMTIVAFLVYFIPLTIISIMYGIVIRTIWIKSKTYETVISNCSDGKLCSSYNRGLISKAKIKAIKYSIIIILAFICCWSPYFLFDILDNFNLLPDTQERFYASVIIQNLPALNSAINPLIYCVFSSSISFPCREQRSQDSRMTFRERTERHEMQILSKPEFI

In the assay the target is Neuropeptide S receptor (Homo sapiens) (UniProt Q6W5P4). Put plainly: Confirmation Concentration-Response Assay for Antagonists of the Neuropeptide S Receptor: Calcium Signal Transduction, SAR for Probe. Conditions: CHO-NPSR cells, NPS-induced calcium fluorescence, FDSS; series mostly up to 50.9 µM; activity change, negative = inhibition: at the top concentration. From the text:
NIH Chemical Genomics Center [NCGC] NIH Molecular Libraries Probe Production centers Network [MLPCN] MLPCN Grant: X01-DA026210-01 Assay Submitter (PI): Heilig, Markus Alexander NCGC Assay Overview: Neuropeptide S receptor (NPSR), previously known as GPR154, is a recently de-orphanized G protein coupled receptor. Its endogenous ligand is the 20 amino acids peptide Neuropeptide S (NPS). […] NPS and its receptor are found in various tissues. Specifically they are highly expressed in brain areas that have been implicated in modulation of arousal, stress and anxiety. Central administration of NPS in mice produces an unusual profile of activity by inducing wakefulness and arousal, while at the same time suppressing anxiety. Therefore, NPSR may represent a novel drug target for the treatment of sleep and anxiety disorders. To identify NPSR antagonists, we developed a cell-based assay with transfected NPS receptor. NPS can stimulate the production of cAMP as well as release intracellular calcium in Chinese hamster ovary cells stably expressing NPS receptor. This change in intracellular calcium can be detected using a calcium indicator dye on a calcium imaging plate reader system (FDSS).
NCGC Assay Protocol Summary: A Chinese hamster ovary (CHO) cell line stably expressing the NPS receptor (CHO-NPSR) was obtained from Dr. Heilig lab at NIAAA and maintained in F-12 Kaighn's media (Invitrogen, Carlsbad, CA, 21127) supplemented with 10 % FBS, 100 units/ml penicillin, 100 ug/ml streptomycin and 250 ug/ml geneticin at 37C, 5% CO2 in a humidified atmosphere. Before the assay, aliquots of cells were frozen and stored at -135C. The assay was performed on a FDSS-7000 kinetic plate reader in 1536-well format. For both agonist (1-220s) and antagonist (221-400s) phases, the maximums of kinetic fluorescence responses were converted separately into text files using the instrument's software data export utility. Data for agonist response were normalized to the controls for basal activity (DMSO only) and 100% activation (NPS). […] AC50 values were determined from concentration-response data modeled with the standard Hill equation. NPS 1536-well FDSS assay protocol: (1) Frozen CHO-NPSR cells were thaw, washed once with fresh media and resuspended in F-12 Kaighn's media supplemented with 10 % FBS, 100 units/ml penicillin and 100 ug/ml streptomycin. Cells were plated at 3 ul/well (1200 cells) to black, clear-bottom, tissue-culture treated 1536-well plates, and then cultured at 37C, 5 % CO2 for 16 to 30 hours. (2) Add 3 ul of calcium dye (from High Performance PBX Calcium Assay Kit, BD Biosciences). The calcium dye was prepared according to the manufactory's instruction. (3) Incubation at 37C, 5 % CO2 for 60 to 120 min. (4) Load plates to FDSS-7000. The following steps were performed on FDSS-7000. (5) Record fluorescent background (Ex 480 nm, Em 520-560 nm) for 10 s. (6) Add 23 nl/well of compound in DMSO solution. The final titration for each compound was between 0.6 nM and 46 uM. Record agonist response for 210 s. (7) Add 2 ul of stimulation reagent (1X HBSS buffer, 0.1% BSA, 60 nM NPS). Record antagonist response for 140 s. Keywords: MLSMR, MLPCN, NIH Roadmap, qHTS, NCGC, NPS, Neuropeptide S Antagonists
On to `CC(=O)Nc1cc([As](=O)(O)O)ccc1O`, for which the “activity change, negative = inhibition” value is 25.2% [at 19.3 µM].
In the case of `Cc1c(P(=S)(c2ccccc2)c2ccccc2)[n+]2ccccc2n1C/C=C/c1ccccc1`, the Potency was 0.0438 µM (active).
On to `Cc1nc2ccccn2c1P(=S)(c1ccccc1)c1ccccc1`, for which the Potency was 9.79 µM (active).
For `Cc1c(P(=S)(c2ccccc2)c2ccccc2)[n+]2ccccc2n1CCCc1ccccc1`, the Potency is 0.0552 µM (active).
Consider `S=P(c1ccccc1)(c1ccccc1)c1c(-c2ccccc2)[nH]c2ccccc12`, for which the “activity change, negative = inhibition” value is -14.5%.
For `C=C1C(=O)O[C@@H]2C[C@@H](C)[C@@H]3C=CC(=O)[C@@]3(C)[C@@H](OC(=O)CC(=O)O[C@H]3[C@@H]4C(=C)C(=O)O[C@@H]4C[C@@H](C)[C@@H]4C=CC(=O)[C@]43C)[C@H]12`, the Potency is 0.0891 µM (active).
For `C[C@H]1CCCC(=O)CCCCCc2cc(O)cc(O)c2C(=O)O1`, the “activity change, negative = inhibition” value was 10.8% [at 19.3 µM].
In the case of `S=P(c1ccccc1)(c1ccccc1)c1c[n+](Cc2ccccc2)c2ccccn12`, the Potency was 6.93 µM (active).
In the case of `Cn1c(-c2ccccc2)c(P(=S)(c2ccccc2)c2ccccc2)c2ccccc21`, the “activity change, negative = inhibition” value was 7.11%.
For the compound `Cc1c(P(=S)(c2ccccc2)c2ccccc2)[n+]2ccccc2n1CCc1ccccc1`, the Potency was 1.38 µM (active).
Take `Cc1c(P(=S)(c2ccccc2)c2ccccc2)[n+]2ccccc2n1Cc1ccccc1`: the Potency is 1.74 µM (active).
Regarding `CCOC(=O)c1c(-n2c(C)cc(C=C3C(=O)NC(=S)NC3=O)c2C)sc2c1CCCC2`, the Potency was 2 µM (active).
Turning to `Cn1cc(P(=S)(c2ccccc2)c2ccccc2)c2ccccc21`, the “activity change, negative = inhibition” value is -16.2%.
For `CNc1ccc2oc(C[C@H]3O[C@@]4(CC[C@H]3C)O[C@H]([C@H](C)C(=O)c3ccc[nH]3)[C@H](C)C[C@H]4C)nc2c1C(=O)O`, the Potency is 0.0158 µM (active).
The same measure, in the same setting: the figure for `S=P(c1ccccc1)(c1ccccc1)c1cnc2ccccn12` is 12.3 µM (active).
Take `Cc1c(P(=S)(c2ccccc2)c2ccccc2)c2ccccc2n1C`: the “activity change, negative = inhibition” value is -16.7%.
For `C=C(C=O)C[C@@H]1C[C@H](O)C2OC3C[C@]4(C)OC5/C=C\CC6OC7C(CC=CCC6OC5CCCC4OC3CC2O1)OC1CC2OC3CC(=O)OC3C[C@@H](C)C[C@@]2(C)OC1C[C@@H]7C` (stereo partly drawn), the Potency was 0.501 µM (active).
As to `Cc1c(P(=S)(c2ccccc2)c2ccccc2)[n+]2ccccc2n1C`, the Potency is 199 nM (active) and 251 nM (active) and 220 nM (active).
